Measured values reported in PubChem BioAssay (Tox21).
Results filed as inconclusive are left out. Activity calls are given as the source filed them. Unless noted, the call rests on the fitted dose curve; in most records, active means well fitted curve in the direction sought with a large enough effect in the repeat runs; inconclusive means weak or mixed curves; inactive means no such curve, though single readings can be large; an effect the other way counts as inactive or inconclusive.

What was measured:
[1] = qHTS assay for small molecules that induce genotoxicity in human embryonic kidney cells expressing luciferase-tagged ATAD5 (AID 651632); further: nearly all actives have a fitted effect of over 15% in size
Method in brief: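 Luminescent reporter readout, HEK293T ATAD5-luc line: 16 hr drug exposure (37C, 5% CO2) followed by Amplite, 30 min RT.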

[2] = qHTS assay for small molecule agonists of the p53 signaling pathway - cell viability (AID 651633; calls by dose curve;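 further: p53RE-bla HCT reporter cells with a stable beta-lactamase p53 reporter; series mostly up to about 83 µM; nearly all actives have a fitted effect of over 30% in size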)
Method in brief: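 p53RE-bla cells, seeded at 4,000 per well and rested 5 h at 37 C/5% CO2, received compounds in DMSO for 16 h at 37 C. CellTiter-Glo was then added, and luminescence was read after 30 min at room temperature to gauge cytotoxicity.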

[3] = qHTS assay for small molecules that induce genotoxicity in human embryonic kidney cells expressing luciferase-tagged ATAD5 - cell viability (AID 651634; calls by dose curve; further: nearly all actives have a fitted effect of over 25% in size)
Method in brief: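 Viability read: CellTiter-Fluor fluorescence, 30 min at 37C. Cells: HEK293T, luciferase-tagged ATAD5. Exposure: 15.5 hr, 37C, 5% CO2, compound or DMSO vehicle.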

[4] = qHTS assay for small molecule disruptors of the mitochondrial membrane potential - cell viability (AID 720634; calls by dose curve;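 further: human HepG2 liver cancer cells; series mostly up to about 83 µM; nearly all actives have a fitted effect of over 20% in size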)
Method in brief: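 HepG2, 1 hr compound, 37 C. ATP luminescence via CellTiter-Glo, 30 min RT, same well as m-MPI.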

[5] = qHTS assay to test for compound auto fluorescence at 590 nm (red) in HepG2 cells (AID 720674)
Method in brief: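 Compound auto-fluorescence is scored relative to Rose Bengal sodium, measured at 540/590 nm in live HepG2 cultures after 1 hr compound contact (37 C, 5% CO2).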

[6] = qHTS assay to test for compound auto fluorescence at 535 nm (green) in HepG2 cells (AID 720675)
[7] = qHTS assay to test for compound auto fluorescence at 460 nm (blue) in HEK293 cells (AID 720678)
Method in brief: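 Triamterene serves as the blue fluorophore standard. Compound signal at 405/460 nm is read in HEK293 wells (2,000 cells, 10% dialyzed FBS) after overnight treatment at 37C.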

[8] = qHTS assay to test for compound auto fluorescence at 535 nm (green) in HEK293 cells (AID 720680)
[9] = qHTS assay to test for compound auto fluorescence at 460 nm (blue) in HEK293 cell free culture (AID 720681)
Method in brief: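 Test compounds were pinned into cell-free culture medium (DMEM with 10% FBS) and fluorescence was read directly at Ex/Em 405/460 nm. Signals were expressed as fluorescence equivalents of triamterene, with DMSO vehicle as control.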

[10] = qHTS assay to test for compound auto fluorescence at 535 nm (green) in HEK293 cell free culture (AID 720682)
Method in brief: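 Using fluorescein as calibrant, autofluorescence was quantified at 485/535 nm in cell-free DMEM containing 10% FBS after pintool addition of compound or vehicle.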

[11] = qHTS assay to test for compound auto fluorescence at 590 nm (red) in HEK293 cell free culture (AID 720683)
Method in brief: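 Tox21 10K library compounds were pinned into cell-free DMEM with 10% FBS and fluorescence was read at excitation 540 nm. Activity is expressed as Rose Bengal sodium equivalency.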

[12] = qHTS assay to test for compound auto fluorescence at 460 nm (blue) in HepG2 cell free culture (AID 720685)
Method in brief: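 Compound (23 nL) or DMSO pinned into cell-free MEM with 10% FBS; blue fluorescence read at 405/460 nm excitation/emission, expressed as auto-fluorescence equivalency to triamterene.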

[13] = qHTS assay to test for compound auto fluorescence at 535 nm (green) in HepG2 cell free culture (AID 720686)
[14] = qHTS assay to test for compound auto fluorescence at 460 nm (blue) in HepG2 cells (AID 720687)
Method in brief: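 Cells (2,000/well in MEM with 10% FBS) attached overnight at 37 C, then were exposed to compound or DMSO for 1 hr at 37 C, 5% CO2. Fluorescence read at Ex/Em 405/460 nm, expressed as triamterene-equivalent signal.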

[15] = target: Glucocorticoid receptor (Homo sapiens) (UniProt P04150); assay: qHTS assay to identify small molecule agonists of the glucocorticoid receptor (GR) signaling pathway (AID 720691; active means well fitted activation curve with a large enough effect in the signal ratio in the repeat runs, not every such curve was filed as active; the % refers to the signal ratio)
Glucocorticoid receptor (Homo sapiens), sequence (P04150 whole entry, looked up): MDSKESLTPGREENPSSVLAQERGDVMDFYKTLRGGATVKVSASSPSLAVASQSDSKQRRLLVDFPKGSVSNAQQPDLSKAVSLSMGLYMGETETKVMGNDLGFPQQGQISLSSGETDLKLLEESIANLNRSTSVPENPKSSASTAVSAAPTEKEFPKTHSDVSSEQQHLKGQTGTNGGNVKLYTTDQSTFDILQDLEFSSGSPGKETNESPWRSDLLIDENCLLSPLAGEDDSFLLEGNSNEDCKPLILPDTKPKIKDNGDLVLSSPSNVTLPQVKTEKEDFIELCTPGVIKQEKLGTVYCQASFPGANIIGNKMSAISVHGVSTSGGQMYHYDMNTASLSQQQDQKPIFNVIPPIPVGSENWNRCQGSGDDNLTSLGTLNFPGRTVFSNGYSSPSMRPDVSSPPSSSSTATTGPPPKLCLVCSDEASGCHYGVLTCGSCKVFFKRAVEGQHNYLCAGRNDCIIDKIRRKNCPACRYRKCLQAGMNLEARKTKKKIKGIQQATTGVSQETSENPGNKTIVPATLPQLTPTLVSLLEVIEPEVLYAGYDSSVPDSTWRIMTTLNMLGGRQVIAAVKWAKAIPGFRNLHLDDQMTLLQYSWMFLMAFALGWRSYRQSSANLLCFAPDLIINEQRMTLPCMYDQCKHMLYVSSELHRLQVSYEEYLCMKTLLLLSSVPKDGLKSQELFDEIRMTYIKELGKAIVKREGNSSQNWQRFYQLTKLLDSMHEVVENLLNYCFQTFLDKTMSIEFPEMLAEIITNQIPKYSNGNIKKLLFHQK
Method in brief: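 qHTS in GR-bla HeLa cells: 4 h settling at 37 C/5% CO2, 18 h compound incubation at 37 C, 2 h LiveBLAzer B/G FRET substrate at room temperature, fluorescence intensity measured.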

[16] = qHTS assay for small molecule disruptors of the mitochondrial membrane potential (AID 720635); further: potency means the concentration at half of the fitted maximal effect
Method in brief: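 HepG2 cells (2,000/well) attached overnight at 37C, then took compound for 1 hr at 37C, 5% CO2. Mito-MPS dye was added for 30 min; fluorescence was read at 490/535 nm (monomers) and 540/590 nm (aggregates).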

[17] = qHTS assay to test for compound auto fluorescence at 590 nm (red) in HEK293 cells (AID 720679)
Method in brief: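 We plated HEK293 cells in 10% dialyzed FBS medium, let them adhere for 4-5 hr, then added 23 nL compound. Overnight at 37C and 5% CO2 preceded fluorescence measurement at 540/590nm.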

[18] = qHTS assay to test for compound auto fluorescence at 590 nm (red) in HepG2 cell free culture (AID 720684)
Method in brief: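 Measured in medium alone (MEM containing 10% FBS) following pintool addition of compound; emission at 590 nm with 540 nm excitation, referenced to Rose Bengal sodium.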

[19] = target: Glucocorticoid receptor (Homo sapiens) (UniProt P04150); assay: qHTS assay to identify small molecule antagonists of the glucocorticoid receptor (GR) signaling pathway (AID 720692; active means well fitted inhibition curve with a large enough effect in the signal ratio in the repeat runs, not every such curve was filed as active; the % refers to the signal ratio)
Method in brief: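 Inhibition of glucocorticoid signalling is measured in HeLa cells with a GRE-controlled beta-lactamase reporter; cells are co-treated with compound and 5 nM dexamethasone (final) for 18 h before FRET substrate readout.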
On the % scale 0 is the no-effect control and ±100 the full control effect.

CO[C@@]1(NC(=O)C(C(=O)O)c2ccc(O)cc2)C(=O)N2C(C(=O)O)=C(CSc3nnnn3C)CO[C@@H]21 (stereo partly specified)
inactive: Potency [1] | Potency [2] | Potency [3] | outcome [4] | fluorescence, relative to Rose Bengal [5] 0.111% [at 18.6 µM] | fluorescence, % of fluorescein control [6] -0.0745% [at 18.6 µM] | fluorescence, % of triamterene [7] 0.184% [at 18.6 µM] | fluorescence, % of fluorescein [8] 0.0617% [at 18.6 µM] | fluorescence, % of fluorescent control [9] 0.413% [at 18.6 µM] | activity change [10] 0.0756% [at 18.6 µM] | fluorescence, % of fluorescent control [11] 0.0003% [at 18.6 µM] | fluorescence, % of fluorescent control [12] 0.334% [at 18.6 µM] | fluorescence, % of fluorescein control [13] 0.0104% [at 18.6 µM] | fluorescence, % of fluorescent control [14] 0.208% [at 18.6 µM] | Potency [15]

Cc1c(N)c(=O)n(-c2ccccc2)n1C
inactive: Potency [2] | Potency [3] | outcome [4] | Potency [16] | fluorescence, relative to Rose Bengal [5] -0.0352% [at 18.6 µM] | fluorescence, % of fluorescein control [6] 0.0089% [at 18.6 µM] | fluorescence, % of triamterene [7] 0.0036% [at 18.6 µM] | fluorescence, % of fluorescent control [17] 0.258% [at 18.6 µM] | fluorescence, % of fluorescein [8] -0.0771% [at 18.6 µM] | fluorescence, % of fluorescent control [9] 0.0935% [at 18.6 µM] | activity change [10] -0.102% [at 18.6 µM] | fluorescence, % of fluorescent control [11] 0.419% [at 18.6 µM] | fluorescence, % of Rose Bengal [18] 0.0086% [at 18.6 µM] | fluorescence, % of fluorescent control [12] -0.0617% [at 18.6 µM] | fluorescence, % of fluorescein control [13] -0.0689% [at 18.6 µM] | fluorescence, % of fluorescent control [14] -0.0556% [at 18.6 µM] | Potency [15] | Potency [19]

CC(CO)(CO)[N+](=O)[O-]
inactive: Potency [1] | Potency [2] | Potency [3] | outcome [4] | outcome [6] | outcome [7] | outcome [17] | outcome [8] | outcome [9] | outcome [10] | outcome [11] | outcome [12] | outcome [13] | outcome [14] | Potency [15]

CCO[Si](OCC)(OCC)c1ccccc1
inactive: Potency [1] | Potency [2] | Potency [3] | outcome [4] | outcome [5] | outcome [6] | outcome [17] | outcome [8] | outcome [9] | outcome [10] | outcome [11] | outcome [12] | outcome [13] | outcome [14] | Potency [15] | Potency [19]

C1CCC2=NCCCN2CC1
inactive: Potency [2] | Potency [3] | outcome [4] | Potency [16] | outcome [6] | outcome [7] | outcome [17] | outcome [8] | outcome [9] | outcome [10] | outcome [11] | outcome [18] | outcome [12] | outcome [13] | outcome [14] | Potency [15] | Potency [19]

C[C@H]1[C@H](NC(=O)/C(=N/OC(C)(C)C(=O)O)c2csc(N)n2)C(=O)N1S(=O)(=O)O (stereo in doubt)
inactive: Potency [2] | Potency [3] | outcome [4] | Potency [16] | fluorescence, relative to Rose Bengal [5] -0.264% [at 18.6 µM] | fluorescence, % of fluorescein control [6] -0.201% [at 18.6 µM] | fluorescence, % of triamterene [7] 0.218% [at 18.6 µM] | fluorescence, % of fluorescent control [17] 0.181% [at 18.6 µM] | fluorescence, % of fluorescein [8] 0.0034% [at 18.6 µM] | fluorescence, % of fluorescent control [9] 0.0562% [at 18.6 µM] | activity change [10] 0.008% [at 18.6 µM] | fluorescence, % of fluorescent control [11] 0.271% [at 18.6 µM] | fluorescence, % of fluorescent control [12] 0.104% [at 18.6 µM] | fluorescence, % of fluorescein control [13] 0.102% [at 18.6 µM] | Potency [15] | Potency [19]

O=C(c1ccccc1O)c1ccccc1O
active: Potency [16] 12.1 µM
inactive: Potency [1] | Potency [3] | outcome [4] | outcome [5] | outcome [6] | outcome [7] | outcome [17] | outcome [8] | outcome [9] | outcome [10] | outcome [11] | outcome [18] | outcome [12] | outcome [13] | outcome [14] | Potency [19]

NCCCC(N)(C(=O)O)C(F)F (stereo unspecified)
inactive: Potency [1] | Potency [2] | Potency [3] | outcome [4] | outcome [5] | outcome [6] | outcome [8] | outcome [9] | outcome [10] | outcome [11] | outcome [18] | outcome [12] | outcome [13] | outcome [14] | Potency [15] | Potency [19]

CCCCc1ccc2c(n1)[C@@H](c1ccc(OC)cc1C[C@H](C)C(=O)O)[C@H](C(=O)O)[C@H]2c1ccc2c(c1)OCO2
inactive: Potency [1] | Potency [2] | Potency [3] | outcome [5] | outcome [6] | outcome [7] | outcome [17] | outcome [8] | outcome [9] | outcome [10] | outcome [11] | outcome [18] | outcome [12] | outcome [13] | outcome [14] | Potency [15] | Potency [19]

Nc1ccn([C@@H]2O[C@H](CO)[C@@H](O)[C@@H]2O)c(=O)n1
inactive: Potency [1] | Potency [2] | Potency [3] | outcome [5] | outcome [6] | outcome [7] | outcome [8] | outcome [9] | outcome [10] | outcome [11] | outcome [18] | outcome [12] | outcome [13] | outcome [14] | Potency [15]

CC[N+](CC)(CC)CCOc1cccc(OCC[N+](CC)(CC)CC)c1OCC[N+](CC)(CC)CC
inactive: Potency [1] | Potency [2] | outcome [4] | outcome [5] | outcome [6] | outcome [7] | outcome [17] | outcome [8] | outcome [9] | outcome [10] | outcome [11] | outcome [18] | outcome [12] | outcome [13] | outcome [14] | Potency [15] | Potency [19]

CCN[C@H]1C[C@H](C)S(=O)(=O)c2sc(S(N)(=O)=O)cc21
inactive: Potency [1] | outcome [4] | Potency [16] | outcome [6] | outcome [17] | outcome [8] | outcome [9] | outcome [10] | outcome [11] | outcome [18] | outcome [12] | outcome [13] | outcome [14] | Potency [15] | Potency [19]

CCCCCCCCCCOc1cc2c(=O)c(C(=O)OCC)c[nH]c2cc1OCC
inactive: Potency [1] | Potency [2] | Potency [3] | outcome [4] | outcome [5] | outcome [17] | outcome [8] | outcome [9] | outcome [10] | outcome [11] | outcome [18] | outcome [12] | outcome [13] | outcome [14]

Cc1ccc(-c2ncc(Cl)cc2-c2ccc(S(C)(=O)=O)cc2)cn1
inactive: Potency [1] | Potency [2] | outcome [4] | Potency [16] | outcome [6] | outcome [7] | outcome [17] | outcome [8] | outcome [9] | outcome [10] | outcome [11] | outcome [18] | outcome [12] | outcome [14]

CCCCCCCCCC[N+](C)(C)[O-]
inactive: Potency [1] | Potency [2] | Potency [3] | outcome [4] | outcome [6] | outcome [7] | outcome [8] | outcome [9] | outcome [10] | outcome [11] | outcome [18] | outcome [12] | outcome [13] | Potency [15]

FB(F)F
inactive: Potency [1] | Potency [2] | Potency [3] | outcome [4] | outcome [5] | outcome [6] | outcome [8] | outcome [9] | outcome [10] | outcome [11] | outcome [12] | outcome [14] | Potency [15] | Potency [19]

CN1CCC(=C2c3ccccc3CCc3cccnc32)CC1
inactive: Potency [1] | Potency [3] | outcome [4] | Potency [16] | outcome [5] | outcome [6] | outcome [7] | outcome [17] | outcome [8] | outcome [9] | outcome [10] | outcome [11] | outcome [18] | outcome [12] | outcome [13] | outcome [14]
